Reference: PubChem BioAssay AID2673 (National Center for Advancing Translational Sciences (NCATS), 2010)
Records with an inconclusive call do not appear. The source made the active and inactive calls. Calls follow the shape of the dose curve; as a rule, active = well fitted activation curve with a large enough effect; inconclusive = small, poorly fitted or top-dose-only effect; inactive = no such curve, though single readings can be large or run the other way.

Assay: qHTS Multiplex Assay to Identify Dual Action Probes in a Cell Model of Huntington: Cytoprotection confirmation (ATP)
Conditions: PC12 HttQ103 induced, ATP luminescence 40 h; series mostly up to 46.1 µM; cytoprotection, positive = protection: at the top concentration
Text: NIH Chemical Genomics Center [NCGC]
NIH Molecular Libraries Probe Production centers Network [MLPCN]
Assay Submitter (PI): Wei Zheng
Huntington's disease is a neurodegenerative disorder caused by a trinucleotide repeat expansion in Exon 1 of the Huntingtin gene. The CAG trinucleotide encodes glutamine and polyglutamine expansions cause cell death in selective areas of the brain. Huntington polyglutamine repeats have the tendency to form aggregates which are observable in later stages of the disease. The exact nature of the aggregates, whether toxic, protective, or insignificant, is unclear.
A stable PC12 cell line containing a gene fusion of Exon 1 of the Huntingtin gene linked to GFP under the control of the inducible ecdysone promoter were used as the cell-based model of Huntington Disease for high throughput screening. Exon 1 of the Huntingtin gene contained an expansion of 103 polyglutamines (Q103) which, when expressed, caused cell death and distinct, bright GFP aggregates. The amount of cell death and the size and intensity of GFP aggregates increased over time and induction level. The cell death were quantified with a measurement of ATP content in the cells. A maximal 40-50% of cell death was observed when the Huntington gene was induced in this cell line.
We optimized this assay in a homogeneous 1536 well format. A quantitative high throughput screen (qHTS) was conducted on the PC12 cells which were induced to express the toxic fusion construct. Small molecules which prevented cell death were identified by using a luminescent ATP quantification method (Perkin Elmer's ATPlite).
PC12 cells stably containing a construct with an ecdysone inducible promoter expressing GFP fused to the exon 1 of HTTQ103 (Huntington protein which containing a 103 ployglutamine expansion) were used.
NCGC Assay Protocol Summary:
Sequence, Parameter, Description
1, Reagent, 5 uL 1500 cells/well 1536 TC treated White clear bottom plate
2, Compound, 23 nL Tebufenozide inducer (100 nM final) to all columns
3, Compound, 23 nL 40 uM to 0.5 nM Libraries
5, Reagent, 5 ul ATPLite cell death assay reagent
6, Detector, 4 sec integration with a Viewlux Luminescent
Media consisted of phenol red free DMEM + 5% equine serum (Hyclone # SH30072.03 ), 5% supplemented Bovine Calf Serum (Hyclone # SH30074.03 ), 1x pen/strep, no G418

| Structure (SMILES) | cytoprotection, positive = protection | Potency |
| --- | --- | --- |
| COc1ccc2cc3cc(C(=O)N4CCN(c5ccccc5)CC4)oc3nc2c1 | -12.8% (inactive) | – |
| COc1ccc(NC(=O)c2sc(SC)nc2N)cc1 | -9.58% (inactive) | – |
| CC(C(=O)O)c1ccc(N2Cc3ccccc3C2=O)cc1 (stereo not given) | -67.7% (inactive) | – |
| Cn1nnnc1Sc1ncnc2scc(-c3ccc(Cl)cc3)c12 | -97.3% (inactive) | – |
| CN1C(=O)NC(NC(=O)c2cccs2)(C(F)(F)F)C1=O (stereo not given) | 8.42% (inactive) | – |
| COc1cccc(C(=O)Nc2ccc(F)c(F)c2F)c1 | -15.2% (inactive) | – |
| COc1ccc2cc3cc(C(=O)NCc4ccco4)oc3nc2c1 | -30.7% (inactive) | – |
| COc1cc(NC(=O)c2cc3nc(C)cc(C)n3n2)c(OC)cc1Cl | -22.2% (inactive) | – |
| CC(=O)c1ccc(-c2csc3ncnc(Sc4nnnn4C)c23)cc1 | -23.7% (inactive) | – |
| Cc1ccc(-c2csc3ncnc(Sc4nnnn4C)c23)cc1 | – | 35.5 µM (active) |
| Fc1ccc(N2CCN(c3ncnc4nc[nH]c34)CC2)cc1 | -30.4% (inactive) | – |
| O=C(NCc1ccco1)c1cc2ccc(O)cc2oc1=O | -11.2% (inactive) | – |
| CCc1nc(SCC(=O)N2CCCC2)c2ccccc2n1 | -17.6% (inactive) | – |
| Cn1nnnc1Sc1ncnc2scc(-c3cccs3)c12 | – | 10 µM (active) |
| COc1ccc2c(c1)-c1c(ssc1=S)C(C)(C)N2 | 4.29% (inactive) | – |
| O=C(Nc1ccccc1)C1=C(O)CC(c2ccco2)CC1=Nc1ccccc1 (stereo not given) | -18.2% (inactive) | – |
| O=C(O)c1cc(=O)c2ccc(Cl)cc2[nH]1 | 8.97% (inactive) | – |
| COc1ccc(C(=O)Cc2ccc(OC)c(OC)c2)cc1 | -11.5% (inactive) | – |
| Cn1nnnc1Sc1ncnc2scc(-c3ccccc3C#N)c12 | – | 28.2 µM (active) |
| Cn1nnnc1Sc1ncnc2scc(-c3ccc(C#N)cc3)c12 | – | 10 µM (active) |

| Structure (SMILES) | cytoprotection, positive = protection | Potency |
| --- | --- | --- |
| Cn1nnnc1Sc1ncnc2scc(-c3ccccc3Br)c12 | – | 35.5 µM (active) |
| CC(C)(C)n1nnnc1C(c1ccc2ncccc2c1)N1CCSCC1 (stereo not given) | -8.22% (inactive) | – |
| C[C@]12CC[C@@H]3c4ccc(OC(=O)c5ccccc5)cc4CC[C@H]3[C@@H]1CC[C@@H]2O | -43.4% (inactive) | – |
| Cn1nnnc1Sc1ncnc2scc(-c3cc4ccccc4o3)c12 | -107% (inactive) | – |
| Cn1nnnc1Sc1ncnc2scc(-c3ccsc3)c12 | – | 11.2 µM (active) |
| Cc1csc(N/N=C/c2ccc(O)c([N+](=O)[O-])c2)n1 | -43.6% (inactive) | – |
| COc1ccc(C(=O)C(CN2CCOCC2)c2ccccc2)cc1 (stereo not given) | 142% (inactive) | – |
| CCN(CC)CCNc1ccc(CO)c2sc3ccccc3c(=O)c12 | -91.3% (inactive) | – |
| O=C(c1ccccc1)c1ccc2n1CCC2C(=O)O (stereo not given) | 5.43% (inactive) | – |
| CCC(=O)OCCCCCCOc1ccc(C(=O)O)cc1 | -1.38% (inactive) | – |
| CCc1ccc2oc(-c3cc(N)ccc3O)nc2c1 | -77.5% (inactive) | – |
| N#CCCn1c(Cl)nc2ccccc21 | -11.9% (inactive) | – |
| COc1cc(Cc2cnc(N)nc2N)cc(OC)c1OC | 1.87% (inactive) | – |
| O=C(O)/C=C/C(O)c1ccc(Cl)cc1 (stereo not given) | -13.1% (inactive) | – |
| Cc1cc(C)nc(Sc2nc(C)nc3c2oc2ccccc23)n1 | -2.25% (inactive) | – |
| CC(=O)Nc1ccc(S(=O)(=O)N2CCSC2c2ccccc2)cc1 (stereo not given) | 9.67% (inactive) | – |
| C[C@@H]1CNCCN1S(=O)(=O)c1cccc2cnccc12 | 0.336% (inactive) | – |
| Cn1nnnc1Sc1ncnc2scc(-c3ccccc3)c12 | – | 25.1 µM (active) |
| CCCn1nc([N+](=O)[O-])c(C(C#N)c2nc3ccccc3s2)c(Cl)c1=O (stereo not given) | -23.1% (inactive) | – |
| Cc1nnsc1C(=O)N/N=C/c1ccc2ccccc2c1O | -67.4% (inactive) | – |
